Results published in PubChem BioAssay AID624202 (National Center for Advancing Translational Sciences (NCATS), 2012).
The campaign covered roughly 380,000 compounds. About 4,000 (1.1%) were called active. A call without a number means that no potency is given here. Inconclusive results (about 3%) are left out. Calls come from the whole dose curve; as a rule, active = well fitted activation curve with a large enough effect; inconclusive = small, poorly fitted or top-dose-only effect; inactive = no such curve, though single readings can be large or run the other way. Many of the other results were omitted from the sample, so actives are more common in it than they were.

Experiment: qHTS Assay to Identify Small Molecule Activators of BRCA1 Expression; note: nearly all actives have a fitted effect of over 80% in size
Details: MCF7-BRCA1-FFLuc reporter, luminescence, 48 h; series mostly up to 46.1 µM
Excerpt: Functionally, BRCA1 has been implicated in a wide array of cellular activities, including DNA damage repair, cell-cycle checkpoint control, growth inhibition, apoptosis, transcriptional regulation, chromatin remodeling, protein ubiquitylation, and mammary stem cell self-renewal and differentiation. Reduction in BRCA1 levels is associated with an increase in tumor growth and resistance to anti-estrogenic agents, such as tamoxifen, while an increase in BRCA1 expression leads to cell growth arrest and apoptosis. […] The frequent loss of BRCA1 expression in invasive breast cancers in the absence of somatic mutation has been attributed to numerous mechanisms, including hypermethylation of the BRCA1 promoter, exaggerated ubiquitylation of BRCA1 protein, and improper intracellular localization. […] Basal-like breast cancers (BLBCs) are associated with an aggressive clinical course, resistance to chemotherapy, and typically lack expression of estrogen receptor (ER), progesterone receptor (PR), and epidermal growth factor receptor 2 (HER2). BLBCs account for 10-17% of all breast cancers, have few therapeutic options, and are considered the biggest unmet need in the treatment of breast cancer. Conversely, tumors which maintain expression of functional BRCA1 are almost uniformly luminal type cancers, and are accordingly associated with more indolent clinical courses, responsiveness to endocrine therapies, and improved survival.
As such, it is possible that an increase in BRCA1 expression would enable cellular differentiation and restore tumor suppressor function, resulting in delayed tumor growth and less aggressive, more treatable breast cancers. The long term goal of this proposal is to develop a novel prevention or therapeutic agent for breast cancer patients. To accomplish this goal, the overall objective of this proposal is to access the resources provided by the NIH Molecular Libraries Roadmap Initiative and the Molecular Libraries Probe Production Centers Network (MLPCN) to discover and develop new chemical activator probes that will increase BRCA1 expression and function.
NIH Molecular Libraries Probe Production Network [MLPCN]
NIH Chemical Genomics Center [NCGC]
PI Name: Lisa Harlan-Williams, University of Kansas Medical Center
5microl of MCF7-BRCA1-FFLuc cell suspension (400 cells/microl in phenol-red free MEM) are dispensed into Greiner white solid bottom 1536-well assay plates, yielding a final well density of 2000 cells/well. Plates are incubated for 2 hours at 37 degrees C in 5% humidified CO2 to allow cell attachment. Compounds are then transferred via Kalypsys pin tool equipped with 1536-pin array (10nl slotted pins, V&P Scientific, San Diego, CA). The plates are then incubated at 37 degrees C in 5% humidified CO2 for 48 hours. The NCGC in-house luciferase substrate reagent, Buglite, is then added (2.5microl) and plates incubated for 15 minutes, before being transferred to a ViewLux high-throughput CCD imager (PerkinElmer) wherein single end-point measurements of luminescence are acquired using a clear filter. The positive control compound, genistein, will be pinned into dedicated control columns on each plate, including a 16-point 1:3 titration in duplicate, as well as a 10microM maximum activation control, allowing for the normalization of screening activity. DMSO will be pinned into a separate column as a negative control.
All screening operations will be performed on a fully integrated robotic system (Kalypsys, San Diego, CA) containing one RX-130 and two RX-90 anthropomorphic robotic arms (Staubli, Duncan, SC). Library plates will be screened starting from the lowest and proceeding to the highest concentration. Vehicle-only plates, with DMSO being pin-transferred to columns 5-48, will be inserted uniformly at the beginning and the end of each library in order to monitor and record any shifts in the background, which can be affected by reagent dispensers or loss in enzyme activity over time. […]
Potency is the fitted concentration of half-maximal effect.

Structure (SMILES) | Potency
O=C(/C=C/c1ccc(N2CCOCC2)cc1)c1ccccc1 | 3.16 µM (active)
CN(C)Cc1cn(-c2ccccc2)nc1-c1ccccc1 | inactive
OCCNc1ncnc2oc(-c3ccco3)c(-c3ccco3)c12 | inactive
CCCCCN1CC(O)=C(c2nc(-c3ccc(Cl)cc3)cs2)C1=N | inactive
Cc1cc(C)c(NC(=O)CCc2c(C)nc3c(c(C)nn3C(C)(C)C)c2C)c(C)c1 | inactive
COc1cccc(C(=O)Nc2ccc3nc4n(c(=O)c3c2)CCCCC4)c1 | 4.47 µM (active)
O=C(CSc1n[nH]c(-c2cccs2)n1)N1CCCCC1 | inactive
CCOC(=O)C(Cc1ccccc1)NC(=O)CCc1c(C)nc2c(c(C)nn2-c2ccc(C)c(C)c2)c1C (stereo not drawn) | inactive
O=C(O)C1=C/C(=C/C=[N+]2c3cc(O)c(O[C@H]4OC(CO)[C@@H](O)[C@@H](O)[C@@H]4O)cc3C[C@@H]2C(=O)[O-])C[C@H](C(=O)O)N1 (stereo partly drawn) | inactive
COc1cccc(OCc2cc(C(=O)N3CCN(C(=O)c4ccco4)CC3)no2)c1 | 11.2 µM (active)
COc1cc2c(=O)c(S(=O)(=O)c3ccc(C(C)C)cc3)cn(Cc3ccccc3C)c2cc1OC | inactive
COc1cccc(C(O)c2nc(-c3ccc(C)c(C)c3)cs2)c1 (stereo not drawn) | inactive
CN(c1ccccc1)S(=O)(=O)c1ccc(C(=O)NCCc2ccccc2)cc1 | inactive
Cc1ccc(S(=O)(=O)N2CCN(c3nc(-n4cnc5ccccc54)nc4ccccc34)CC2)cc1 | inactive
COc1ccc(C2=NN(C(C)=O)C(c3ccccc3)C2)cc1 (stereo not drawn) | 11.2 µM (active)
CCc1nnc(NC(=O)C2CCCN2S(=O)(=O)c2ccccc2)s1 (stereo not drawn) | inactive
CCc1ccc(CNC(=O)c2cc3c(=O)n(CC)c4ccccc4c3s2)cc1 | inactive
O=C(Nc1ccccc1)c1ccc(NC(=O)c2cccs2)cc1 | 7.94 µM (active)
CS(=O)(=O)N1CCc2cc(C(=O)Nc3ccccc3)ccc21 | inactive
Cc1oc2c(c1C(=O)Nc1ccc(F)c(F)c1)C1=NCCN1C=N2 | inactive
COc1ccc2c(c1)O/C(=C\c1ccccc1O)C2=O | 12.6 µM (active)
Cc1ccc(CCNC(=O)Cn2c(-c3cccs3)cc3cc(F)ccc32)cc1 | inactive

Structure (SMILES) | Potency
COc1ccc(COCC(O)CN2CCC(C(N)=O)CC2)cc1 (stereo not drawn) | inactive
COc1ccccc1CNS(=O)(=O)c1cc(C(=O)NCc2ccccn2)c(Cl)cc1Cl | inactive
COc1cc2[nH]c(=O)n(Cc3ccc(C(=O)NCc4ccc(C)cc4)cc3)c(=O)c2cc1OC | inactive
Cc1ccc(C)c(CN2C(=O)c3ccccc3S(=O)c3ccc(C(=O)N4CCOCC4)cc32)c1 (stereo not drawn) | inactive
CC1(C)CC(=O)C=C(c2ccccc2CO)C1=O | inactive
CCOc1ncccc1C(=O)Nc1ccc2c(c1)OCCO2 | inactive
COCCNC(=O)c1ccc2c(c1)N=C(C)c1cc(C)ccc1S2 | inactive
O=C(CN1CCCCCC1)Nc1ccc(Cl)cc1F | inactive
CCN(CC(=O)NCCc1ccccc1)S(=O)(=O)c1ccc(C)cc1 | inactive
Cc1ccc(C)c(N2CCN(C(=O)CN3C(=O)COc4ccc(S(=O)(=O)N5CCCCCC5)cc43)CC2)c1 | inactive
CN(CCOc1ccc(CC2SC(=O)NC2=O)cc1)c1ccccn1 (stereo not drawn) | inactive
O=C(c1nnc(-c2ccc(Cl)cc2)o1)C1CCCC1 | 11.2 µM (active)
Cn1c(SCC(=O)N2CCCC2)nnc1-c1cccs1 | inactive
CCN(CC)S(=O)(=O)c1ccc(C(=O)N=c2sc3cccc(OC)c3n2C)cc1 | inactive
Cc1ccc(C(=O)OC(C)CN2CCOCC2)cc1 (stereo not drawn) | inactive
Cc1cc(Cl)ccc1OCCCC(=O)NCc1ccccn1 | inactive
Nc1ccc(/C=C/c2ccnc3ccccc23)c([N+](=O)[O-])c1 | inactive
Cc1cc(/C=C2/SC(=O)N(CC(=O)OC(C)C)C2=O)c(C)n1C | 2.51 µM (active)
CC(=O)c1ccc(NC(=O)c2nc(-c3ccc(C)cc3)n3c2CCCCC3)cc1 | inactive
Cn1cccc1C(=O)Nc1nccs1 | inactive
O=c1cc2nc(-c3ccccc3)nc(SCCOc3ccc(Cl)cc3)n2[nH]1 | inactive
COc1ccc(Nc2ncc(C(=O)N3CCN(c4ccccc4OC)CC3)c3ccccc23)cc1 | inactive

Structure (SMILES) | Potency
Fc1ccc2nc(N3CCCCC3)sc2c1 | 4.47 µM (active)
CCOc1ccc(C(O)Cc2nc3ccccc3n2C)cc1 (stereo not drawn) | 12.6 µM (active)
COc1ccccc1CNCc1ccc(C(=O)O)s1 | inactive
CCOC(=O)CSc1nnc(CNC(=O)c2cccs2)n1-c1ccccc1 | inactive
O=C(NC(=S)Nc1ccc(Br)cc1F)C1CCCCC1 | inactive
CCS(=O)(=O)Nc1cccc(-c2cc(-c3ccccc3)c3cc(C)ccc3n2)c1 | inactive
Cc1ccc(-c2nc3ccc(Cl)cn3c2Cc2ccccc2)cc1 | 10 µM (active)
C(=Nc1ccc(/C=C/c2ccnc3ccccc23)cc1)c1cc2c3c(c1)CCCN3CCC2 | inactive
Cc1cc(NC(=O)Nc2c[nH]c(=O)[nH]c2=O)ccc1Br | inactive
CN(C)c1ccc(/C=C/c2sc3ccccc3[n+]2C)cc1 | inactive
O=C(Nc1ccccn1)C1CCN(S(=O)(=O)c2ccc3c(c2)OCCO3)CC1 | inactive
O=C(COC(=O)c1ccccc1C(=O)c1ccccc1)c1ccco1 | inactive
O=C(C1CCCN(S(=O)(=O)c2cccc3nonc23)C1)N1CCN(c2ccccc2F)CC1 (stereo not drawn) | inactive
O=C(/C=C/c1cn(CC(O)CN2CCc3ccccc32)c2ccccc12)c1ccc(Br)cc1 (stereo not drawn) | inactive
Cc1cc(OC(C)C(=O)Nc2sc3c(c2C(N)=O)CCCC3)ccc1Cl (stereo not drawn) | inactive
CCCCOc1ccc(C(=O)Nc2cccc(-c3nc4ccccc4o3)c2C)cc1 | inactive
Cc1ccc(-c2nn3c(=O)cc(CN4CCN(S(=O)(=O)c5ccc(Cl)cc5)CC4)nc3s2)cc1 | inactive
Cc1cccc(NC(=O)c2nnn(CC(=O)Nc3ccc(C(C)C)cc3)c2N)c1C | inactive
COc1cccc(NC(=O)CN(C)C(C)C(=O)Nc2ccc(C#N)cc2)c1 (stereo not drawn) | inactive
O=C(NCC1CCCO1)c1cc2c(s1)CCCC2 (stereo not drawn) | 5.62 µM (active)
CC1CCN(C(=S)c2ccc(-c3ccc(Cl)cc3Cl)o2)CC1 | inactive
COc1ccc(N=Cc2c(O)[nH]c3ccccc23)cc1OC | 3.16 µM (active)

Structure (SMILES) | Potency
COc1cc(C(=O)Nc2ccc(OCc3cc(=O)n4cc(C)sc4n3)cc2)cc(OC)c1OC | inactive
Cn1cc(S(=O)(=O)N2CCCCCC2)cc1C(=O)N1CCN(c2ccc(F)cc2)CC1 | inactive
CN(c1ccc(C(=O)N2CCc3ccccc3C2)cc1)S(C)(=O)=O | inactive
CN(CCC#N)c1ccc(C=O)cc1 | inactive
Nc1[nH][nH]c(=O)c1N=Nc1ccc2c(c1)OCO2 | 12.6 µM (active)
CC(C)CC(=O)Nc1ccc(Cc2ccncc2)cc1 | inactive
Nc1nc(SCc2cccc(Br)c2)n[nH]1 | inactive
Cc1ccsc1C(=O)NCCc1ccco1 | 4.47 µM (active)
O=C1COc2ccc(-c3csc(-c4ccc(Cl)cc4)n3)cc2N1 | inactive
CCOc1ccc(NC(=O)Cn2c(C)ccc(C#N)c2=O)cc1 | inactive
CCOC(=O)c1c(NC(=O)C2CC=CCC2C(=O)O)sc(C)c1CC (stereo not drawn) | inactive
Cc1cc(C)nc(NC(=O)Nc2ccccc2C(F)(F)F)n1 | inactive
O=C(c1noc2c1CCCC2)N1CCc2ccccc2C1 | 5.62 µM (active)
COc1ccc(N(CC(=O)NC(C)(C)C)C(=O)c2ccco2)cc1 | inactive
CC(C)c1ccc(NC(=S)NC2CC3C=CC2C3)cc1 (stereo not drawn) | 4.47 µM (active)
CCCNC(=O)CCc1c(C)nc2c(c(C)nn2-c2ccc(C)cc2)c1C | inactive
Cc1ccc(C(=O)Nc2ccc(OCc3cc(=O)n4c(C)csc4n3)cc2)cc1 | inactive
Cc1ccc(NC(=S)NC2CCCC2)cc1 | 10 µM (active)
CC(=O)c1ccc[n+](C(C)CCC(C)[n+]2cccc(C(C)=O)c2)c1 (stereo not drawn) | inactive
CCOc1ccc(CCNC(=O)CN(c2ccc(C)cc2)S(=O)(=O)N(C)C)cc1OCC | inactive
CCCNC(=O)C1CC(=O)N(c2ccc(OCc3ccccc3)cc2)C1 (stereo not drawn) | 3.16 µM (active)
COc1ccccc1C(=O)NC(=S)NC12CC3CC(CC(C3)C1)C2 | inactive

Structure (SMILES) | Potency
COc1ccc(-c2cc(NCc3ccc(F)cc3)n3cnnc3n2)cc1 | inactive
N/C(=N\OC(=O)CCC1CCCCC1)c1ccccn1 | 7.94 µM (active)
O=C(NCc1ccccn1)c1cc(-c2ccccc2Cl)on1 | 10 µM (active)
Cc1cnc(C(=O)OCC(=O)N2CCc3ccccc32)cn1 | inactive
OC(CBr)C[n+]1cccc2cc(Br)ccc21 (stereo not drawn) | inactive
NS(=O)(=O)c1ccc(CCNC(=O)c2ccc(Cl)cc2[N+](=O)[O-])cc1 | inactive
Cc1nc2ccc(NC(=O)C3CCCCC3)cc2s1 | inactive
C=CCNC(=O)c1cc(-c2ccccc2O)on1 | 5.62 µM (active)
COc1ccc2cc(CNc3ccc(OC)c(OC)c3)c(=O)n(CC(=O)Nc3ccccc3F)c2c1 | inactive
Cc1nc(COc2cccc(Cl)c2)sc1C(=O)/C=C/N(C)C | inactive
COc1cc(-c2nnc(NC(=O)C3=COCCO3)o2)cc(OC)c1OC | inactive
COCCN(C(=O)C(C)C)c1nnc(-c2ccc(C(C)(C)C)cc2)s1 | inactive
COc1ccc(CN(Cc2ccccc2)C(=O)c2ccc(O)cc2)cc1COc1ccc(NC(C)=O)cc1 | inactive
O=C(NCCc1cccc(F)c1)C1CCCN(c2nc3ccccc3s2)C1 (stereo not drawn) | inactive
CCOC(=O)c1cccc(NS(=O)(=O)c2cc(-c3cnc(C)o3)ccc2OC)c1 | inactive
CCCCC(CCCC)c1ccc(C=Nc2ccc(/C=C/c3ccnc4ccccc34)cc2)cc1 | inactive
COc1ccc(Nc2ncc(C(=O)Nc3cc(C)ccc3OC)c3ccccc23)cc1 | inactive
Cc1ccc2c(c1)-c1c(cnn1CC(=O)Nc1ccccc1C#N)CO2 | inactive
O=C(NCCc1ccccc1)C1CC1 | inactive
OC(c1nnc(-c2ccccc2)o1)c1cccs1 (stereo not drawn) | 11.2 µM (active)
